# Measured values: PubChem BioAssay AID1460 (National Center for Advancing Translational Sciences (NCATS), 2008)
# The campaign covered roughly 270,000 compounds. About 5,800 (2.1%) were called active. Another 16% or so got no clear call; they are omitted. Only a selection was taken, and actives are over-represented in it overall. A number with no mark means an inactive call. The call rests on the fitted dose curve; in most records, active means well fitted inhibition curve with a large enough effect; inconclusive means small, poorly fitted or top-dose-only effect; inactive means flat fitted curve, though single readings scatter.
# Target: Microtubule-associated protein tau (Homo sapiens) (UniProt P10636)
# Assay: qHTS for Inhibitors of Tau Fibril Formation, Thioflavin T Binding; further: nearly all actives have a fitted effect of over 55% in size
# Conditions: recombinant tau K18 P301L (four-repeat tau fragment), heparin-induced fibrillization, ThT fluorescence; series mostly up to 57.4 µM; activity, negative = inhibition: at the top concentration
# Procedure, shortened: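 Tau K18 P301L fragment (15 uM unlabeled plus 0.24 uM Alexa 594-labeled) in 100 mM sodium acetate pH 7 with compound, fibrillization induced by 20 uM heparin for 6 hr at 37 C. Thioflavin T (30 uM) added, fluorescence read after 1 hr (ex 450, em 510 nm).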
# On the % scale 0 is the no-effect control and ±100 the full control effect; potency means the concentration at half of the fitted maximal effect.
# Sequence of Microtubule-associated protein tau (Homo sapiens) (P10636 561-689 P618L limits assumed): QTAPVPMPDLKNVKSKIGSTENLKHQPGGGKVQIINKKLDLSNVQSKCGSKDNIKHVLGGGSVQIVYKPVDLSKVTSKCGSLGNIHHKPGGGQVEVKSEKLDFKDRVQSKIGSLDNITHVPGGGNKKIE
SMILES,"activity, negative = inhibition [%]",Potency
CC(=O)Nc1ccc(-c2csc(NC=C3C(=O)OC(C)(C)OC3=O)n2)cc1,-12.1,–
O=c1[nH]c2ccccc2n2c(-c3ccccc3)nnc12,–,10 µM (active)
Cc1ccc(CCNC(=O)Cn2c(-c3cccs3)cc3cc(F)ccc32)cc1,-0.536,–
Cc1[nH]c2ccccc2c1/C=N\NC(=O)Cn1nnc(-c2ccccc2)n1,3.95,–
COc1ccccc1-c1nnc(SCC(N)=O)o1,7.71,–
Cc1ccc(Cl)cc1N1CCN(C(=O)c2cccn3c(=O)c4cc(Cl)ccc4nc23)CC1,1.52,–
CCCCc1nn2c(=O)cc(COC(=O)c3ccc(NC(=O)c4ccccc4C)cc3)nc2s1,-1.76,–
CCOC(=O)C1=C(O)CSC1=Nc1cccc(Cl)c1,-2.64,–
COc1cc(/C=N\Nc2ccc([N+](=O)[O-])cn2)ccc1OCC(=O)O,–,12.6 µM (active)
O=C(Nc1ccccc1Cl)/C(Cl)=C(\Cl)S(=O)c1ccccc1 (stereo not drawn),–,2.82 µM (active)
CN(Cc1ccccc1)S(=O)(=O)c1ccc(F)c(C(=O)Nc2cccc(Cl)c2Cl)c1,5.99,–
CCOc1ccc(NC(=O)c2c(NCc3cccc(OC)c3OC)sc3c2CCC3)cc1,-8.9,–
Cc1ccc(-c2ccc(/C=C(\C#N)C(N)=S)o2)c([N+](=O)[O-])c1,–,3.98 µM (active)
CCOC(=O)c1ccccc1NS(=O)(=O)c1ccc(OC)cc1,-8.17,–
CCOc1ccc(C(=O)/C=C/c2cn(CC(O)CN3CCCCCC3)c3ccccc23)cc1 (stereo not drawn),–,12.6 µM (active)
O=[N+]([O-])c1cc(Cl)cc(/C=N/NC(=S)Nc2cc(S(=O)(=O)N3CCOCC3)ccc2Cl)c1O,–,3.16 µM (active)
O=c1[nH]n(-c2ccc([N+](=O)[O-])cc2)c(=O)c2ccccc12,-17.7,–
COC(=O)c1ccc(NC(=O)c2cc(S(=O)(=O)N3CCC(C)CC3)cn2C)cc1,7.77,–
Oc1ccc(/C=N/NC2=NCCCCC2)c(O)c1,-11.4,–
CCOC(=O)c1cnc2[nH]c3ccccc3n2c1=O,6.45,–

SMILES,"activity, negative = inhibition [%]",Potency
C=CC(C1=CC(=O)C=CC1=O)c1ccc(O)cc1 (stereo not drawn),–,28.2 µM (active)
CCc1cccc(NC(=O)Cn2nc(CC)n3c(cc4cc(C)ccc43)c2=O)c1,6.72,–
CCCCNC(=O)Nc1c(C)cc(SC#N)cc1C,–,22.4 µM (active)
CCOc1ccc(N=C2NC(=O)S/C2=C\c2ccc(O)cc2)cc1,–,3.55 µM (active)
CCOc1ccccc1NC(=O)Cn1c(=O)n(Cc2ccccc2)c(=O)c2c(C)c(C(=O)N(C)C)sc21,-3.85,–
Cc1cc(Oc2ccccc2)nc(N2CCOCC2)n1,-5.46,–
Cc1ccc(OC(=O)CSc2nnc(-c3cccs3)o2)cc1,4.84,–
COc1ccc(SCc2cc(=O)c3ccc(C)c(C)c3[nH]2)cc1,-4.47,–
CCOc1cc2[nH]c(=O)n(Cc3ccc(C(=O)NCCN(CC)CC)cc3)c(=O)c2cc1OCC,6.18,–
CN(CC(=O)Nc1ccc(N2CCOCC2)cc1)CC(=O)Nc1ccccc1[N+](=O)[O-],-7.06,–
O=C(C1CCC(Cn2c(=O)c3sccc3n(Cc3ccccc3F)c2=O)CC1)N1CCCCC1 (stereo not drawn),-8.56,–
COc1ccccc1CNC(=O)C(=O)NCC(c1ccco1)S(=O)(=O)c1ccc(F)cc1 (stereo not drawn),-8.71,–
COc1ccc(N2CCN(S(=O)(=O)c3ccc(-c4coc(C)n4)cc3)CC2)cc1,-7.63,–
COCCOC(=O)c1sc(=S)n(CCOC)c1N,–,28.2 µM (active)
CC1=C/C(=N\S(=O)(=O)c2ccccc2)C(C(C)C)=CC1=O,0.736,–
COc1cc2c(cc1OC)C(COc1ccc(F)cc1)N(C(=O)c1ccccc1F)CC2 (stereo not drawn),-8.13,–
Cc1ccc(-c2csc(NC(=O)c3cccs3)n2)cc1,-12.4,–
Cc1ccc(NC(=O)Cn2cnc3nc4c(cc3c2=O)CCCC4)cc1Cl,6.45,–
Cc1ccnc(Nc2nc3ccccc3s2)n1,-16,–
Cc1ccc(Cl)cc1NC(=O)c1ccccn1,-6.15,–

SMILES,"activity, negative = inhibition [%]",Potency
N#Cc1cc([N+](=O)[O-])ccc1Oc1cccc(/C=N/NC(=O)c2ccc(Cl)cc2)c1,-6.07,–
Cc1nnc(SCc2cc(=O)c3cc(F)ccc3[nH]2)n1C,-1.18,–
CCOC(=O)c1c(NC(C)=O)c2c3c(sc2n1Cc1c(C)cc(C)cc1C)CCCC3,-12.4,–
COc1ccc(CCNC(=O)CCCn2c(=O)c3ccccc3n(Cc3ccc(F)cc3Cl)c2=O)cc1OC,-15.2,–
CCN(CC)c1ccc2oc(=O)c(C)nc2c1,–,7.94 µM (active)
Cc1cc(/C=C2/C(=N)N3C(=NC2=O)SN=C3S(C)(=O)=O)c(C)n1-c1ccccc1,-16.2,–
CCN(CCCNC(=O)c1c(C)oc2ncn(CC(C)C)c(=O)c12)Cc1ccccc1,8,–
COC(=O)C1=C(C)NC(=O)NC1/C=C/c1ccccc1 (stereo not drawn),-3.02,–
O=C(Nc1cccc(Cl)c1)c1csnn1,-9.63,–
COc1ccc(-n2c(SCC(=O)Nc3ccc(Cl)c(C)c3)nc3n[nH]c(C)c3c2=N)cc1,-6.68,–
Oc1c(C(c2ccccc2Cl)N2CCOCC2)sc2nc(-c3ccco3)nn12 (stereo not drawn),-12.2,–
O=C(NCC(c1ccc(Cl)cc1)N1CCOCC1)c1ccccc1F (stereo not drawn),-2.31,–
CC(CC(=O)O)C(=O)c1ccc(Cl)c([N+](=O)[O-])c1 (stereo not drawn),-0.522,–
CCC(C)Cn1c(O)cc2nn(-c3nc4ccccc4s3)c(=O)c-2c1C (stereo not drawn),–,31.6 µM (active)
COc1cccc(CNC(=O)C2CCN(S(=O)(=O)c3ccc4c(ccn4C)c3)CC2)c1,3.32,–
CCn1c(-c2cc(OC)ccc2OC)csc1=Nc1c(C)n(C)n(-c2ccccc2)c1=O,-0.49,–
Cc1nn(CC(=O)N/N=C/c2ccc(F)cc2)c(C)c1[N+](=O)[O-],-6.13,–
CSc1nc(-c2ccc(F)cc2)nc2c1Cc1c(CO)cnc(C)c1O2,4.71,–
